SARS PLpro yeast = inhibitors of SARS-CoV papain-like protease in yeast; hit rate 0.19% among 330,000; Potency, µM (titrated, usually from 32.9 µM), most hits filed as activators; S. cerevisiae expressing SARS-CoV PLpro, growth rescue; note: nearly all actives have a fitted effect of over 55% in size
CHX counter-1 = counter-screen for Shiga toxin inhibitors: cycloheximide protein synthesis inhibition | hit rate 12% among 300,000 | AID 2314 | max response, % | cell reporter, cycloheximide protein synthesis inhibition counterscreen; in the data active = max response mostly above about 13%, no sharp cut-off; inactive = mostly below about 14%; note: read at 38.3 µM for the half of the compounds with a filed dose
Shiga inhibitor = blocks Shiga toxin action in Vero cells; inhibition, % at 38.7 µM; hit rate 9.2% among 290,000; Vero cells, Shiga toxin protein synthesis inhibition reporter; in the data active = inhibition mostly above about 28%, no sharp cut-off; inactive = mostly below about 43%
NS1 function inh = inhibitors of influenza NS1 protein function; Potency, µM (titrated, usually from 46.1 µM); hit rate 0.4% among 270,000; note: actives are rising curves; nearly all actives have a fitted effect of over 50% in size
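S. cerevisiae expressing influenza A NS1, grown in glucose, washed, then diluted 1:100 into pH 6.0 -URA galactose medium with 23 nl compound. Growth recovery read as OD600; NS1-free strain serves as control.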
CHX counter-2 = protein synthesis counter-screen activity for Shiga toxin hits. shares compounds with Shiga inhibitor. Cycloheximide counterscreen, protein synthesis reporter, Shiga toxin assay. Potency, µM (highest dose often 38.3 µM), actives largely listed as activators. hit rate 3% among 510
Of the large screens only hits and unclear results are named; the others gave an inactive call (follow-up assays come after a bar, where shown). Sampled rows, rich in hits. Any-hit rate of the full collection: about 12%. Unless noted, calls come from the whole dose curve.

Cc1c(C(=O)N2CCN(CC(=O)Nc3ccccc3Cl)CC2)oc2ccc(Br)cc12	none (no result: CHX counter-1, Shiga inhibitor, NS1 function inh)
CCOC(=O)c1c(C)[nH]c(C2=NNC(=NC3CC3)SC2)c1C	Shiga inhibitor 32 (no result: NS1 function inh) | CHX counter-2 0.05µM
CC1CCC/C=C/C2CC(O)CC2C(O)/C=C/C(=O)O1 (centres undefined)	Shiga inhibitor 41 | CHX counter-2 inactive
O=C(Nc1ccccc1C(=O)Nc1nnc(C(F)(F)F)s1)c1ccccc1Cl	none
COc1ccccc1NC(=O)Cn1cc(C(=O)c2ccco2)c2ccccc21	Shiga inhibitor 60 | CHX counter-2 inactive
CCN(CC)C(=O)CCCc1c[nH]c2ccccc12	Shiga inhibitor 52 | CHX counter-2 inactive
CCOc1cc(S(=O)(=O)N2CCN(Cc3ccccc3)CC2)ccc1Br	Shiga inhibitor 136 (no result: SARS PLpro yeast) | CHX counter-2 inactive
CCN(CC(=O)Nc1c(F)cccc1F)C(=O)COc1cccc2c1OC(C)(C)C2	none (no result: CHX counter-1, Shiga inhibitor, NS1 function inh)
COc1ccc([C@]23Cc4ccccc4C(O2)c2c(cc(C)n(Cc4ccccc4)c2=O)O3)cc1	none
Cc1nc(-c2cccc(C(F)(F)F)c2)sc1C(=O)O	Shiga inhibitor 58 | CHX counter-2 inactive
CCOC(=O)c1ccc(NC(=O)Nc2ccn(C)n2)cc1	Shiga inhibitor 47 | CHX counter-2 inconclusive
COc1ccc(C(C)(C)C)cc1NC(=O)c1ccc2c(c1)SC1=NS(=O)(=O)CCN12	Shiga inhibitor 40 (no result: NS1 function inh) | CHX counter-2 inactive
CCCCSCCCNC(=O)CCCN1C(=O)c2ccccc2Sc2ncccc21	Shiga inhibitor 32 | CHX counter-2 inactive
COc1ccc(NC(=O)NNC(=O)c2ccc3ccccc3c2O)c(OC)c1	Shiga inhibitor 27 | CHX counter-2 inactive
Cc1cc(C)c2nc(-c3ccccn3)cc(C(=O)NCc3ccco3)c2c1	Shiga inhibitor 10 (no result: SARS PLpro yeast) | CHX counter-2 inconclusive
Cc1cc(SCC(=O)OCC(=O)N(C)C2CCS(=O)(=O)C2)c(C)cc1Br (centres undefined)	none (no result: CHX counter-1, Shiga inhibitor, NS1 function inh)
COc1ccc2c(c1)CCc1c(C(=O)NCCN3CCOCC3)noc1-2	none
CNc1ccc(/C=C(\CCC(=O)O)c2nc3ccccc3s2)cc1[N+](=O)[O-]	Shiga inhibitor 65 | CHX counter-2 inactive
Clc1ccc(OCCCc2nc(-c3ccncc3)no2)c(Cl)c1	none
COc1ccccc1NC(=O)c1ccc(NC(=O)c2ccco2)cc1	Shiga inhibitor 43 | CHX counter-2 inactive
c1ccc(Oc2cnc3ccccc3n2)cc1	none
CCCCC(=O)Nc1ccc(NC(=O)C2CC2)nc1	Shiga inhibitor 41 | CHX counter-2 inactive
Cc1cc(NC(=O)C(C)SCC(=O)NCc2ccc(F)cc2)no1 (centres undefined)	none (no result: CHX counter-1, Shiga inhibitor, NS1 function inh)
CCn1c(SCC(=O)O)nnc1-c1ccc2[nH]c(C)c(C)c2c1	Shiga inhibitor 27 | CHX counter-2 inactive
NC(=O)Cc1ccc(C(=O)c2ccccc2F)s1	Shiga inhibitor 38 (no result: NS1 function inh) | CHX counter-2 inactive
CC(=O)Nc1ccc(NC(=O)c2ccc(NC(=O)c3ccccc3)cc2)cc1	SARS PLpro yeast inconclusive
CC1Cc2ccccc2N1Cc1cc(=O)n2ccsc2n1 (centres undefined)	Shiga inhibitor 25 | CHX counter-2 inactive
CCOc1nc(-c2ccccc2)ccc1-c1noc(COC)n1	none
Cc1nc(N2CCN(C(=O)c3ccco3)CC2)nc2c1C(=O)CCC2	Shiga inhibitor 36 | CHX counter-2 inconclusive
O=C(NCC1CCCO1)c1cc2ccccc2cc1O (centres undefined)	none (no result: CHX counter-1, Shiga inhibitor, NS1 function inh)
Cc1ccc(NC(=O)c2cc(-c3ccc4c(c3)OCO4)on2)cc1C	none
CC1(C)CCC[C@@](C)([C@H]2CC[C@]3(C)[C@@H]2[C@H](O)CC2[C@@]4(C)CC[C@H](O)C(C)(C)[C@@H]4[C@@H](O)C[C@]23C)O1 (some centres undefined)	none (no result: SARS PLpro yeast, NS1 function inh)
Cc1cccc(C(=O)O/N=C(/c2ccccc2)c2ccncc2)c1	none
Cc1cccc(-n2ncc3c(NCCc4ccc(S(N)(=O)=O)cc4)ncnc32)c1	none
CN(c1ccccc1)S(=O)(=O)c1cccc(NC(=O)c2cc(=O)c3ccccc3o2)c1	none (no result: NS1 function inh)
CCNc1c(NS(=O)(=O)c2ccc(OC)cc2)c(=O)oc2ccccc12	none
CC(=O)N/C(=C\c1ccccc1)C(=O)Nc1ccccc1C	Shiga inhibitor 52 | CHX counter-2 inactive
COc1ccc(NC(=O)CN(C)C(=O)c2cc(CN3C(=O)c4ccccc4C3=O)ccc2OC)cc1	none (no result: CHX counter-1, Shiga inhibitor, NS1 function inh)
CCC(=O)N1CCN(c2ccccc2NC(=O)c2ccc([N+](=O)[O-])o2)CC1	Shiga inhibitor 55 | CHX counter-2 inconclusive
CCCC(=O)c1ccc(N2CCN(C(=O)c3ccccc3)CC2)c(F)c1	none
CCc1ccc(/C=N/NC(=O)c2cc(-c3cccc([N+](=O)[O-])c3)n[nH]2)cc1	none
CC(C)c1ccccc1NC(=O)c1ccco1	Shiga inhibitor 58 | CHX counter-2 inconclusive
Cc1ccc(-c2csc(NC(=O)c3c(C)noc3C)n2)cc1	none (no result: CHX counter-1, Shiga inhibitor, NS1 function inh)
COCCCNC(=O)c1ccccc1NS(=O)(=O)c1ccc(C)cc1	none
Cc1ccccc1-c1nnc(SCC#N)o1	Shiga inhibitor 33 | CHX counter-2 inactive

Screens from PubChem.
